Source: the supplement of paper PMC3334620
Whole data set: some 33,000 sequences, median “E-score (-0.5 to 0.5)” near -0.041, cut for the highest 2% near 0.37. Shown is part of a subset that was picked to be rich in the highest values.

What follows are sequences tested against T1, Ecm22 (UniProt Q05958) (assay: PBM E-score (8-mer binding enrichment) (E-score (-0.5 to 0.5)); higher = stronger / more preferred TF binding). Details: protein concentration: 200 nM; construct: GST-full length.
T1 sequence: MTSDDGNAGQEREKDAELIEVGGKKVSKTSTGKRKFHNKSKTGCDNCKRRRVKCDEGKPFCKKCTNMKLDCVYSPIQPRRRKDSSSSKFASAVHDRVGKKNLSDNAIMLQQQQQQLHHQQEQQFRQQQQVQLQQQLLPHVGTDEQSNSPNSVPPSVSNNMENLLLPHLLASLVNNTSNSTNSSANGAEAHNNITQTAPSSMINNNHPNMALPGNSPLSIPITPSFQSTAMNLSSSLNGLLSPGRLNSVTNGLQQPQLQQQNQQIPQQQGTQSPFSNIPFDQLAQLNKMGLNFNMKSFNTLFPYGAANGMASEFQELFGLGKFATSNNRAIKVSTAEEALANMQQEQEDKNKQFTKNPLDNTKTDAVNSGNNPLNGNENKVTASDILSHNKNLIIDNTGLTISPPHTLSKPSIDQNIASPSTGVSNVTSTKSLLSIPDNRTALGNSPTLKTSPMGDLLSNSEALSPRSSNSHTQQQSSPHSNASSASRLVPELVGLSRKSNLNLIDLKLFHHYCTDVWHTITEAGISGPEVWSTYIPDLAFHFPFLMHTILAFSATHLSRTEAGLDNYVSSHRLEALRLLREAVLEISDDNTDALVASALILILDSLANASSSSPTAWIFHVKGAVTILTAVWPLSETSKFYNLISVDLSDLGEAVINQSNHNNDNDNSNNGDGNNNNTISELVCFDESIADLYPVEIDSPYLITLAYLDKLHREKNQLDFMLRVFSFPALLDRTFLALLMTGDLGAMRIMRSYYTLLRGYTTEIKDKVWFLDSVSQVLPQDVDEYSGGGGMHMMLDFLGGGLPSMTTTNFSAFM
In short: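 Universal all-10-mer Agilent arrays, fresh or stripped once, were converted to double-stranded form by primer extension. GST-tagged yeast transcription factors from PURExpress in vitro transcription/translation, full-length or DNA-binding domain only, were applied at about 100-200 nM and detected with fluorescent anti-GST. After masliner normalisation, the Universal PBM Analysis Suite scored each ungapped eight-base word together with its reverse complement by E-score.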

| Sequence | PBM E-score |
| --- | --- |
| CCTATAGC | -0.248 |
| AACATACG | 0.373 |
| GTTCGTGA | 0.141 |
| CCGTAGAA | 0.122 |
| GACCTGAC | -0.172 |
| TACGAAGA | 0.444 |
| GAAACGAA | 0.414 |
| CCCGTAGC | 0.154 |
| AACGGCGT | 0.242 |
| CGAGCAAC | 0.168 |
| AGTGACAT | -0.283 |
| AATATACT | -0.0273 |
| AAACGATT | 0.42 |
| AGCAGCCG | -0.0197 |
| GCTGCGAA | 0.0942 |
| AACGTTCA | 0.0914 |
| GTGAACGA | 0.426 |
| TGCGACAA | 0.141 |
| CTCGGCAA | 0.106 |
| ATTAACGG | 0.226 |
| CACTATCA | -0.0654 |
| AGTATATG | -0.0215 |
| TCGCATAA | 0.388 |
| AATAAACT | -0.0489 |
| GGCTCGAA | 0.0317 |

| Sequence | PBM E-score |
| --- | --- |
| CGTATAAG | 0.466 |
| ACTGCTAC | 0.00971 |
| AGTCGTAG | 0.304 |
| CGAACGTC | 0.0995 |
| ACGATGCT | 0.283 |
| CTAGCGGC | -0.29 |
| CTAGGAAA | -0.209 |
| ACCGACAT | 0.217 |
| CGTAAAGC | 0.348 |
| AGTTCTTG | -0.0776 |
| AACGACCG | 0.407 |
| GCAGGGCA | -0.18 |
| CTCCGTAC | 0.386 |
| CGGGACGC | -0.0663 |
| ACGAGCGC | 0.327 |
| GGATACTA | -0.144 |
| CAATACGA | 0.403 |
| AATGTCCG | 0.127 |
| CTAAGCGA | 0.385 |
| ATCGGTTA | 0.362 |
| ATTCGTGA | -0.00041 |
| ATTGCGCG | 0.148 |
| AAATACGC | 0.194 |
| CTAAGCTC | -0.2 |
| ATTCGTTG | 0.277 |

| Sequence | PBM E-score |
| --- | --- |
| ATCGTAAC | 0.368 |
| GCTAACGA | 0.281 |
| TACATGGA | -0.119 |
| ACGTAAGA | 0.105 |
| TATCGTAA | 0.363 |
| GCGTTTCA | -0.0209 |
| ACGACGCT | 0.38 |
| ACCACCAT | -0.103 |
| ACGTATAC | 0.381 |
| CTAACGAC | 0.282 |
| AAGCGCGT | 0.0575 |
| ACCTCGTA | 0.463 |
| ATCGAGAT | 0.0251 |
| GAGGGATC | -0.0216 |
| CACGAACA | 0.177 |
| GAAAGATC | 0.0489 |
| ATCGTAAT | 0.263 |
| AGGATGAG | -0.0765 |
| ATTTTACC | 0.06 |
| ACCAGAAG | -0.0736 |
| ATAGGTTC | 0.00586 |
| ACGCTGCA | -0.0508 |
| CCTGTACG | 0.4 |
| GTACGGAA | 0.4 |
| ATTGCAGG | -0.00797 |

| Sequence | PBM E-score |
| --- | --- |
| CGTTCCTC | 0.452 |
| TAAACGGA | 0.433 |
| ACAACGAG | 0.288 |
| CGTACGGA | 0.373 |
| GCACGTAC | 0.168 |
| TCGAACAA | 0.109 |
| GCGTCGAA | 0.0462 |
| GAGGTTGA | -0.0744 |
| GGTCGTAC | 0.482 |
| GCAGAGAC | -0.357 |
| AATCGTAC | 0.458 |
| CGGGTCGA | -0.00467 |
| AGTACGCA | -0.0459 |
| ACCGTTTG | 0.287 |
| ATGGTACC | -0.225 |
| AGTGTACC | -0.059 |
| AAAACGAA | 0.277 |
| AGCAATAA | -0.127 |
| ACTGGTAA | 0.0597 |
| CATGCTCA | -0.229 |
| GCGAAATA | 0.0791 |
| CGTACGGC | 0.385 |
| ATGACTTG | -0.136 |
| CGAAGGAG | 0.129 |
| ACGGTTAC | 0.255 |

| Sequence | PBM E-score |
| --- | --- |
| CGAGTACA | 0.246 |
| GGCTACCA | -0.2 |
| GGTTCCGA | -0.00514 |
| CTACGGAG | -0.0418 |
| AGAGCGGC | -0.228 |
| ACTCGTAA | 0.437 |
| GGCCACCA | -0.161 |
| ACGCTACA | -0.0355 |
| GATCGTGC | 0.0469 |
| GCGAACTA | 0.114 |
| CTACGACC | 0.413 |
| GAAGTCGC | 0.108 |
| ACTACGAA | 0.25 |
| CCGCAATA | 0.0155 |
| CCTCGTTA | 0.402 |
| GATCGTCC | -0.0538 |
| CCGCGACG | 0.0789 |
| AGTCGTCG | 0.01 |
| CCCTCGTC | 0.119 |
| AGCTACGA | 0.394 |
| ACACGAAA | 0.224 |
| ACTTCGAG | -0.105 |
| CATACAAA | -0.0105 |
| CTCTCCGC | -0.147 |
| TGTACCAA | 0.036 |

| Sequence | PBM E-score |
| --- | --- |
| ATGCAAGG | -0.193 |
| TGCGCAAA | -0.077 |
| CACGAGAG | 0.0712 |
| TGCAGCCA | -0.171 |
| ACGAGTGG | 0.331 |
| CGTCGTGA | 0.117 |
| CCGACGTC | 0.138 |
| CCGAGTAC | 0.24 |
| AGACGACC | 0.0158 |
| CTCGCTGA | -0.0623 |
| ACATCTTG | -0.0408 |
| GGACGACC | -0.107 |
| CGTACACG | 0.382 |
| AAATTGAA | -0.166 |
| ACCGCAGC | -0.0492 |
| ACCGGGCG | 0.0784 |
| ATACGGCC | 0.388 |
| GGTTCCTA | -0.128 |
| GGTACCTA | -0.1 |
| CTTTGGCA | -0.144 |
| GGACCTCA | -0.206 |
| GGTACCAC | -0.137 |
| AGCTCAAC | -0.0198 |
| CGTTAAAA | 0.287 |
| CAACAACG | 0.209 |

| Sequence | PBM E-score |
| --- | --- |
| GCGTATAA | 0.394 |
| GGTACACA | -0.126 |
| GACACTCC | -0.0444 |
| CCCTTCTC | -0.218 |
| CTTCTGTC | -0.199 |
| ACTATCCT | -0.133 |
| AAGTATAC | 0.255 |
| GGGTGGAA | -0.284 |
| AGCTCGTC | 0.0121 |
| AGATAGCT | -0.0945 |
| CTAAGAAG | -0.0845 |
| CAGGTACC | -0.126 |
| CCGACAAA | 0.0481 |
| CTCGTAAG | 0.44 |
| AGTCGTTG | 0.184 |
| CACTCGTA | 0.458 |
| CCGCTTTC | -0.0554 |
| CGCATACG | 0.385 |
| AAGCTCGA | 0.0757 |
| AGACGATG | 0.00668 |
| CAGTCGTA | 0.418 |
| TAATCGTA | 0.418 |
